Screening results as filed in PubChem.
The entries come from a sample that favours hits as a whole.
YB-1 expr inh: inhibitors of YB-1 gene expression, primary screen, cell-based, fluorescence. U2OS, qRT-PCR YB-1 vs CDIP delta delta Cp, 16 h; active compounds read high; zero = DMSO, each unit about twofold. delta delta Cp (YB-1 minus CDIP) (no concentration beside the values). 30,000 tested, 0.37% active. AID 434959, 2010;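 active means delta delta Cp rounded down to an integer at or above 3, about 3 SD of DMSO wells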;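 further: higher means less YB-1 transcript or more CDIP transcript relative to DMSO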
NOMO-1 viab: NOMO-1 AML cell viability reduction, primary screen, STK33 inhibitor project, CellTiter-Glo luminescence | inhibition, % (concentration not given with the values) | 37,000 tested, 7.5% active | NOMO-1 AML viability, 72 h; in the data active means inhibition above about 80%; inconclusive means no clear call, values can overlap the other calls
PD-1 reverse act: activators reversing PD-1 mediated T-cell inhibition, primary screen, luminescence, primary human CD4 T cells, PD-L1 beads. CellTiter-Glo 96 h. activation, % (test concentration not listed). 29,000 tested, under 10 active. AID 2316, 2010; call rule not given here
ROS inducer: ROS inducers in U2OS cancer cells, primary screen, cell-based, H2DCF-DA fluorescence; 46,000 tested, 2% active; ROS induction (% of piperlongumine), % at 10 µM; U2OS ROS induction; AID 624156, 2012; in the data active means ROS induction above about 79%, passing the limit was not always enough; inconclusive means no clear call, values can overlap the other calls
Large screens that a line does not name were inactive.

CCOC(=O)c1c(NC(=O)Cn2cnc3ccccc3c2=O)sc(C)c1C	none (no result: YB-1 expr inh)
COC(=O)c1ccccc1NC(=O)COc1ccc([N+](=O)[O-])c(C)c1	ROS inducer 138 (no result: YB-1 expr inh)
C[C@H]1CN([C@@H](C)CO)C(=O)Cc2cc(NC(=O)Nc3ccc(C(F)(F)F)cc3)ccc2O[C@H]1CN(C)S(=O)(=O)c1ccc(F)cc1	NOMO-1 viab 115.0
COc1ccc(-n2cnc3nc(C)c(C(=O)/C=C/N(C)C)c(-c4ccccc4)c32)cc1	none (no result: YB-1 expr inh, NOMO-1 viab, PD-1 reverse act)
CC(C)(C)c1ccc(OCC(O)Cn2cnc3ccccc32)cc1 (configuration not stated)	NOMO-1 viab 93 (no result: YB-1 expr inh, PD-1 reverse act, ROS inducer)
CC12CCC(=O)C=C1CCC1(C)C2(C)CCC2(C)C(C(=O)CO)CCC21C (configuration not stated)	NOMO-1 viab 94
COc1ccc(S(=O)(=O)Nc2ccc3c(c2)C(=O)N([C@@H](C)CO)C[C@H](C)[C@H](CN(C)Cc2ccc(C(=O)Nc4ccccc4N)cc2)O3)cc1	NOMO-1 viab 109
Cc1noc(C)c1NC(=O)N(C)C[C@H]1Oc2ccc(NC(=O)Cn3cnnn3)cc2C(=O)N([C@@H](C)CO)C[C@@H]1C	YB-1 expr inh 3.92
O=C(O)COc1cccc(NC(=O)c2ccc(-c3ccccc3)cc2)c1	none (no result: YB-1 expr inh)
C[C@H]1[C@H]2OC3=C(C(=O)OC3(C)O)C(=O)[C@]1(C)[C@H]1CCCC[C@]1(O)[C@H]2O (some centres not stated)	none
CCOc1cc(C(=O)Nc2cc(Cl)ccc2OC)cc(OCC)c1OCC	none (no result: YB-1 expr inh, NOMO-1 viab, PD-1 reverse act)
C[C@@H]1CN([C@H](C)CO)C(=O)Cc2cc(NS(=O)(=O)c3ccc(Cl)cc3)ccc2O[C@@H]1CN(C)Cc1ccc(Cl)c(Cl)c1	NOMO-1 viab 117
C[C@@H]1CN([C@@H](C)CO)C(=O)c2cc(NS(=O)(=O)c3ccc(Cl)cc3)ccc2O[C@@H]1CN(C)Cc1ccccc1	none (no result: PD-1 reverse act)
C[C@H](CO)N1C[C@H](C)[C@H](CN(C)Cc2ccccc2)Oc2ccc(NS(=O)(=O)c3ccc(Cl)cc3)cc2C1=O	YB-1 expr inh 6.13
Cc1ccc(-c2nc3ncccc3o2)cc1NC(=O)C(C)Oc1ccc(Cl)cc1Cl (configuration not stated)	none (no result: YB-1 expr inh)
CCc1ccc(NC(=O)COc2ccc(NC(C)=O)cc2)cc1	none (no result: YB-1 expr inh)
COC(=O)CSc1ncnc2c1sc1nc3c(cc12)COC(C)(C)C3	none (no result: YB-1 expr inh, PD-1 reverse act, ROS inducer)
C=C1C(=O)O[C@H]2[C@H]1[C@@H](OC(=O)C(C)CO)C[C@@]1(C)[C@H](O)CCC(=O)[C@H]21 (some centres not stated)	ROS inducer inconclusive (no result: NOMO-1 viab, PD-1 reverse act)
COc1ccc(C(=O)Nc2ccc(C)c(C)c2)cc1	ROS inducer inconclusive
Cc1nn(CC(O)COc2ccc3cc(Br)ccc3c2)c(C)c1Cl (configuration not stated)	none (no result: YB-1 expr inh)
O=C(NCCc1ccccc1)c1ccc(Cl)cc1	none (no result: YB-1 expr inh, NOMO-1 viab, PD-1 reverse act)
C[C@H](CO)N1C[C@H](C)[C@H](CN(C)Cc2ccc(C(=O)Nc3ccccc3N)cc2)Oc2ccc(NC(=O)Cc3cn(C)c4ccccc34)cc2CC1=O	NOMO-1 viab 127.0
C[C@@H]1CN([C@@H](C)CO)C(=O)c2cc(NS(=O)(=O)c3ccc(Cl)cc3)ccc2O[C@@H]1CN(C)Cc1ccc(Oc2ccccc2)cc1	NOMO-1 viab 114 (no result: PD-1 reverse act)
O=c1cc(-c2ccccc2)nc2cc(-c3ccccc3)[nH]n12	NOMO-1 viab 106.9
O=C(CSc1nc2ccccc2c(=O)n1Cc1ccccc1)c1cc2ccccc2o1	none (no result: YB-1 expr inh)
COc1ccc(NC(=O)Nc2cccc3c2O[C@@H](CN(C)Cc2ccccc2)[C@H](C)CN([C@@H](C)CO)C3=O)cc1	NOMO-1 viab 93.1
Cc1nc2ccc(F)cc2c2c1CCN2c1ccc(Cl)cc1	NOMO-1 viab 107.1
N#Cc1ccccc1CSc1ncn[nH]1	none (no result: YB-1 expr inh, PD-1 reverse act, ROS inducer)
